Screening results: PubChem BioAssay, National Center for Advancing Translational Sciences (NCATS)
An excerpt weighted towards active compounds, which were near 7.9% of everything screened.
SW480 rereplic – A quantitative high throughput screen for small molecules that induce DNA re-replication in SW480 colon adenocarcinoma cells | Potency, µM (titrated, usually from 46.1 µM), hits mostly activators | SW480 DNA re-replication, Hoechst DNA content imaging, 48 h | 1.8% of 340,000 active; note: nearly all actives have a fitted effect of over 55% in size
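Quantitative HTS format with DMSO vehicle controls; 48 hr drug incubation at 37 C, then 40 min Hoechst staining and scanning imager measurement at 405 nm excitation.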
KB-3-1 tox – qHTS assay for MDR1-selective chemotherapeutics: Primary screen using the parental adenocarcinoma cell KB-3-1; KB-3-1 viability, CellTiter-Glo ATP luminescence, 72 h; AID 1347075, 2019; Potency, µM (titrated, usually from 46.1 µM), actives largely listed as cytotoxic; 1.4% of 400,000 active; note: nearly all actives have a fitted effect of over 60% in size
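Here the drug-naive KB-3-1 line serves as comparator for MDR sub-line selectivity; cells received compound titrations, 72 h at 37 °C, then CellTiter-Glo readout.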
HT1080 IDH1KD tx – qHTS for induction of synthetic lethality in tumor cells producing 2HG: qHTS for the HT-1080-IDH1KD cell line; Potency, µM (doses to about 46.1 µM), usual class: cytotoxic; HT-1080 IDH1 knockdown viability, ATP luminescence, 48 h; AID 686971, 2013; 2% of 360,000 active
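Knockdown cells (IDH1KD HT-1080) received compounds 2 h after plating at 750 cells/well and were kept 48 h at 37 °C in 5% FBS RPMI. A CellTiter-Glo luminescence read gave % activity for curve fitting.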
HT1080NT lethal – qHTS for induction of synthetic lethality in tumor cells producing 2HG: qHTS for the HT-1080-NT fibrosarcoma cell line; HT-1080-NT fibrosarcoma viability, CellTiter-Glo ATP luminescence, 48 h; Potency, µM (highest dose often 46.1 µM), hits mostly cytotoxic; 1.6% of 360,000 active;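 note: NT is the 2HG producing partner of a matched IDH1 knockdown line; nearly all actives have a fitted effect of over 55% in size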
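Compounds were tested in concentration-response format on HT-1080-NT cells for 48 hours at 37 degrees C. Cell viability came from CellTiter-Glo luminescence; curves were classified by r2, response magnitude and activity.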
MCF10A rerep – A quantitative high throughput screen for small molecules that induce DNA re-replication in MCF 10a normal breast cells; MCF 10A DNA re-replication, Hoechst nuclear intensity, 48 h; Potency, µM (highest dose often 46.1 µM), actives largely listed as activators; 2.9% of 350,000 active; note: nearly all actives have a fitted effect of over 50% in size
KB-V1 cytotox – qHTS assay for MDR1-selective chemotherapeutics: Primary screen using the drug-selected MDR subline cells KB-V1; KB-V1 MDR cells viability, CellTiter-Glo, 72 h; Potency, µM (titrated, usually from 46.1 µM), most hits filed as cytotoxic; 3.4% of 400,000 active; AID 1347076, 2019; note: nearly all actives have a fitted effect of over 60% in size
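In this primary screen, KB-V1 cells overexpressing P-gp are incubated with library compounds (lowest to highest concentration) for 72 h at 37 degrees C before a luminescent ATP viability read.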
Large screens that a line does not name were inactive; ! = not confirmed by another sample. Calls come from the whole dose curve; as a rule, active = well fitted curve in the direction sought with a large enough effect; inconclusive = small, poorly fitted or top-dose-only effect, or another doubt; inactive = no such curve, though single readings can be large; an effect the other way counts as inactive or inconclusive.

COc1ccc(NC(=O)c2c(C(=O)Nc3ccccc3)sc3nc(C)cc(=O)n23)cc1	none (no result: SW480 rereplic, HT1080 IDH1KD tx, HT1080NT lethal, MCF10A rerep)
CCO/C(C)=N/Oc1cnc2ccccc2c1	none (no result: SW480 rereplic, MCF10A rerep)
COc1ccc(/C=C2/SC(=S)N(Cc3ccccc3)C2=O)cc1O	HT1080 IDH1KD tx inconclusive, MCF10A rerep inconclusive
CCOc1ccc(CCNC(=O)c2cc3c(-c4ccccc4F)nn(C)c3s2)cc1	none (no result: SW480 rereplic, HT1080 IDH1KD tx, HT1080NT lethal, MCF10A rerep)
COc1ccccc1C(=O)NCCC(=O)NCCCSc1ccccc1	KB-V1 cytotox 21µM
Cc1cccc(C2=NN(c3ccccc3)[C@@H](C(=O)N3CCOC3=O)[C@@H]2c2ccc([N+](=O)[O-])cc2)c1	none
O=C(Nc1ccc(Cl)cc1)Nc1cccc2nsnc12	SW480 rereplic inconclusive, MCF10A rerep 18µM
O=c1ccn(Cc2ccccc2)c(=O)n1Cc1ccccc1	MCF10A rerep 21µM
Cc1ccc(NC(=O)c2ccccc2NS(=O)(=O)c2ccc(Cl)s2)cc1	SW480 rereplic inconclusive, KB-3-1 tox 10µM, HT1080 IDH1KD tx inconclusive, HT1080NT lethal 21µM, MCF10A rerep 9.2µM, KB-V1 cytotox 7.3µM
COc1ccc(C(=O)c2coc3c2C(=O)C(=O)c2ccccc2-3)cc1	SW480 rereplic inconclusive, HT1080 IDH1KD tx inconclusive, HT1080NT lethal inconclusive, MCF10A rerep inconclusive
N=C(N)SCc1ccc(Cl)cc1Cl	SW480 rereplic inconclusive, MCF10A rerep inconclusive
Cc1ccc(Sc2cc(NCCCO)c([N+](=O)[O-])c3nonc23)cc1	none
COc1ccc(CC2(CO)CCN(S(=O)(=O)c3c(C)nn(C)c3Cl)CC2)cc1	none
Cc1cccc2sc(NNC(=O)c3ccc(S(=O)(=O)N4CCc5ccccc5C4)cc3)nc12	SW480 rereplic 4.1µM, KB-3-1 tox 5.8µM, HT1080 IDH1KD tx 16µM, HT1080NT lethal inconclusive, MCF10A rerep inconclusive
COc1ccc(C(=O)NCc2nnc(SCC(=O)NC3CCCCC3)o2)cc1	none
COc1ccc(/C=C/C(=O)OCC(=O)N2CCCC2)c(OC)c1	KB-V1 cytotox 11.6µM
Cc1csc2c(N3CCN(C(=O)c4ccc(C(C)(C)C)cc4)CC3)ncnc12	HT1080 IDH1KD tx inconclusive, HT1080NT lethal 18µM, MCF10A rerep inconclusive, KB-V1 cytotox inconclusive
CC(C)c1ccccc1NC(=S)NCCCn1ccnc1	MCF10A rerep 0.731µM
COc1ccc2c(c1)c(C(=O)CN(C)C)c(C)n2C	KB-3-1 tox inconclusive (no result: SW480 rereplic, HT1080 IDH1KD tx, HT1080NT lethal, MCF10A rerep)
O=c1c2cc([N+](=O)[O-])cc([N+](=O)[O-])c2[nH]n1-c1ccccc1	KB-3-1 tox inconclusive, MCF10A rerep inconclusive, KB-V1 cytotox 0.82µM
CCN(CCCNC(=O)CCCN1C(=O)COc2ccc(C)cc21)c1cccc(C)c1	KB-V1 cytotox 11.6µM
CCS(=O)(=O)N1CCc2cc(C(=O)NCc3ccccc3Cl)ccc21	none (no result: SW480 rereplic, HT1080 IDH1KD tx, HT1080NT lethal, MCF10A rerep)
Cc1cc(C)n(-c2cc(C(C)(C)C)nc3c(-c4ccccc4)cnn23)n1	HT1080 IDH1KD tx inconclusive, HT1080NT lethal inconclusive, MCF10A rerep 20.6µM, KB-V1 cytotox inconclusive
Cc1ccc(S(=O)(=O)N2C3CCCCC3O[C@H]2CC(=O)c2ccccc2)cc1 (stereo partly specified)	HT1080NT lethal inconclusive, KB-V1 cytotox inconclusive (no result: SW480 rereplic, MCF10A rerep)
c1ccc(-c2c3ccccc3nc3[nH]c4ccccc4c23)cc1	SW480 rereplic 11.6µM, MCF10A rerep inconclusive
Cc1ccc(C(=O)C2CCN(CC(=O)Nc3ccc(N(C)C)cc3)CC2)cc1	none
COC(=O)C1=CN(C2CC2)C=C(C(=O)OC)C1c1ccc(C(=O)OC)cc1	MCF10A rerep inconclusive, KB-V1 cytotox 7.3µM
Cc1ccc(S(=O)(=O)Nc2ccccc2C(=O)Nc2nc(-c3ccc(F)cc3)cs2)cc1	SW480 rereplic inconclusive, KB-3-1 tox 11.6µM, HT1080 IDH1KD tx inconclusive, HT1080NT lethal inconclusive, MCF10A rerep 5.8µM, KB-V1 cytotox 2.59µM
O=C(CSc1nnc(Cn2nnc(-c3ccccc3)n2)n1-c1ccccc1)Nc1ccc(F)cc1	none
Cc1ccc(S(=O)(=O)N2CCN(C(=O)CCC(=O)Nc3ccc(Br)c(C)c3)CC2)cc1	KB-V1 cytotox 13µM
COc1ccc(Nc2nc(-c3cccs3)nc3ccccc23)cc1	KB-3-1 tox inconclusive, HT1080 IDH1KD tx inconclusive, HT1080NT lethal inconclusive, MCF10A rerep 16µM, KB-V1 cytotox 18µM
O=C(NCCc1ccccc1)c1ccc(-c2ccc(F)c(F)c2)c2ccoc12	KB-V1 cytotox inconclusive (no result: SW480 rereplic, MCF10A rerep)
COc1ccc(CCn2c(Br)nc3c2c(=O)[nH]c(=O)n3C)cc1	SW480 rereplic inconclusive, KB-3-1 tox 5.17µM, HT1080 IDH1KD tx 10µM, HT1080NT lethal inconclusive, KB-V1 cytotox 4.11µM
O=C(NCC1CCCO1)c1ccc(N2C(=O)C3CCCCC3C2=O)cc1 (stereo unspecified)	none
CN(C)c1ccc(/C=C/c2ccnc3c(Cl)ccc(Cl)c23)cc1	none (no result: SW480 rereplic, HT1080 IDH1KD tx, HT1080NT lethal, MCF10A rerep)
Cc1c(CCCN)c2ccccc2n1Cc1ccccc1	SW480 rereplic inconclusive, HT1080 IDH1KD tx 21µM, HT1080NT lethal inconclusive, MCF10A rerep inconclusive, KB-V1 cytotox inconclusive
Cc1ccc(NC(=O)C2CCCN(c3ncccn3)C2)cc1C (stereo unspecified)	none
Cc1cccc(C)c1NC(=O)CSc1nc2ccccc2c(=O)[nH]1	KB-V1 cytotox 16µM
O=C(N/N=C/c1cc2c(cc1Cl)OCO2)c1cc(-c2ccccc2)n[nH]1	MCF10A rerep inconclusive
O=[N+]([O-])c1ccc(O)c(/C=N/Nc2ccc(Cl)nn2)c1	SW480 rereplic inconclusive, KB-3-1 tox inconclusive, HT1080 IDH1KD tx 0.206µM, HT1080NT lethal inconclusive, MCF10A rerep 0.731µM
CSc1cccc(NC(=O)CCCOc2ccc(Cl)cc2Cl)c1	none
CC1CC(C)CN(C(C)C(=O)Nc2cc(S(=O)(=O)N3CCCCC3)ccc2Cl)C1 (stereo unspecified)	none
COc1cccc(CNC(=O)C(=O)NCC(c2ccco2)S(=O)(=O)c2cccs2)c1 (stereo unspecified)	none (no result: SW480 rereplic, HT1080 IDH1KD tx, HT1080NT lethal, MCF10A rerep)
Cn1cc([N+](=O)[O-])c(C(=O)Nc2sc3c(c2C#N)CCC3)n1	SW480 rereplic inconclusive, KB-3-1 tox inconclusive, HT1080NT lethal inconclusive, MCF10A rerep 3.7µM, KB-V1 cytotox inconclusive
C=CCn1c(N)c(C(=O)Nc2ccccc2OC)sc1=S	none
